Assay results reported in the supplement of paper PMC6555819.

Experiments:
Assay in all cases: PBM binding z-score (relative to random genomic background probes); higher = stronger binding; sequences stand for … in GC…GCGATTGACAGCGTAGAATGAAGG
[1] = test system: PPARg:RXRa DBDmut IVT, anti-RXR (DBD mutation: RXRa K156A/R161A, NR concentration 270 nM, RXRa partner concentration 90 nM)
Procedure, shortened: (§1)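 On custom Agilent 4×180K arrays, double-stranded probes with 34-nt variable regions carried direct-repeat seeds, single-nucleotide variants, half-site ablations or random human genomic background. Ligand-free nuclear receptor dimers were applied for 1 h, and binding was read with antibodies against each partner (one per run). Binding z-scores come from regression-normalized fluorescence, with the random background probes as reference.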

[2] = test system: PPARg:RXRa IVT, anti-PPARg (NR concentration 270 nM, RXRa partner concentration 90 nM)
Procedure, shortened: as §1

[3] = test system: PPARg DBDmut:RXRa IVT, anti-PPARg (DBD mutation: PPARg1 K132A/R137A, NR concentration 270 nM, RXRa partner concentration 90 nM)
Procedure, shortened: as §1

[4] = test system: PPARg DBDmut IVT, anti-PPARg (DBD mutation: PPARg1 K132A/R137A, NR concentration 270 nM)
Procedure, shortened: as §1

[5] = test system: PPARg homodimer (NR concentration 180 nM)
Procedure, shortened: as §1

[6] = test system: PXR:RXRa (NR concentration 270 nM, RXRa partner concentration 90 nM)
Procedure, shortened: as §1

[7] = test system: PXR homodimer (NR concentration 270 nM)
Procedure, shortened: as §1

[8] = test system: RARa:RXR (NR concentration 270 nM, RXRa partner concentration 90 nM)
Procedure, shortened: as §1

[9] = test system: RARa homodimer (NR concentration 270 nM)
Procedure, shortened: as §1

[10] = test system: RARb:RXRa (NR concentration 270 nM, RXRa partner concentration 90 nM)
Procedure, shortened: as §1

[11] = test system: RARb homodimer (NR concentration 270 nM)
Procedure, shortened: as §1

[12] = test system: RARg:RXRa (NR concentration 270 nM, RXRa partner concentration 90 nM)
Procedure, shortened: as §1

[13] = test system: RARg homodimer (NR concentration 270 nM)
Procedure, shortened: as §1

[14] = test system: RXRa DBDmut IVT, anti-RXR (DBD mutation: RXRa K156A/R161A, NR concentration 90 nM)
Procedure, shortened: as §1

[15] = test system: RXRa homodimer (NR concentration 180 nM)
Procedure, shortened: as §1

[16] = test system: THRa:RXRa (NR concentration 90 nM, RXRa partner concentration 90 nM)
Procedure, shortened: as §1

[17] = test system: THRa homodimer (NR concentration 90 nM)
Procedure, shortened: as §1

[18] = test system: VDR homodimer (NR concentration 270 nM)
Procedure, shortened: as §1

Sequence	PBM binding z-score [1]	PBM binding z-score [2]	PBM binding z-score [3]	PBM binding z-score [4]	PBM binding z-score [5]	PBM binding z-score [6]	PBM binding z-score [7]	PBM binding z-score [8]	PBM binding z-score [9]	PBM binding z-score [10]	PBM binding z-score [11]	PBM binding z-score [12]	PBM binding z-score [13]	PBM binding z-score [14]	PBM binding z-score [15]	PBM binding z-score [16]	PBM binding z-score [17]	PBM binding z-score [18]
CCTATAAGTTGACCATAAGGGCAACCGAAGCTCG	0.357	0.771	0.17	-0.0168	1.61	0.964	0.7	1.23	1.27	1.8	2.31	2.2	1.31	0.769	0.942	2.44	1.2	1.32
TCTAGTTGGTCATAGGTCACACACTCGAAATGCG	2.59	4.4	1.15	1.18	3.12	3.48	1.07	4.39	1.88	3.22	3.67	4.2	3.58	1.63	4.58	2.68	1.47	1.63
CGAACTAGGTCAAGGGCAGTGAATCTCCGCACGC	7.67	8.29	1.07	0.971	1.46	1.14	-0.131	1.86	-0.096	4.13	3.25	3.74	4.64	1.59	2.35	2.98	0.986	0.718
CGTCCAAGGTCAGAGAGCTCAGTGAATGCCGAGT	2.67	1.84	-0.717	-0.346	1.67	2.14	0.855	2.37	0.367	4.6	3.53	4.54	5.24	2.67	3.25	3.14	1.42	1.5
GGAACGAGGGCAACGTTGATAGCATCTGTCGACG	4.02	3.49	0.439	0.351	-0.132	0.282	-0.723	0.65	-0.381	2.32	0.961	1.37	1.79	1.56	0.986	0.981	-0.186	-0.00307
TCATATCGGTAAATGCTAGGTGAAAGTCCGATCT	1.8	1.17	0.763	0.728	0.249	0.387	-0.111	0.463	-0.336	0.381	0.513	-0.0615	0.173	1.14	0.375	0.889	0.553	0.0162
ATCTCTAGGTAAAATTCAGTGAAAGATCGATAGA	1.48	1.53	0.966	1.25	1.04	-0.0781	0.481	-0.157	1.26	0.336	-0.326	0.344	0.677	0.391	0.121	0.32	0.151	0.281
TAGCCTAGGTCATTGGGCCCGTATAGTACGCATC	1.78	3.02	0.545	-0.654	0.54	1.75	0.165	2	-0.326	3.74	2.73	3.69	4.06	1.8	2.68	3.01	1.43	0.994
CCGACTGTGGCAAGGTTACCATAACGCACAGCCA	1.15	0.507	-0.345	-0.505	0.63	0.176	0.241	0.594	0.511	0.885	1.13	0.293	0.461	0.0244	0.97	1.2	0.526	0.243
GGAACGAAGGCAAAGTTGATAGCATCTGTCGACG	-0.211	0.452	-0.0938	0.0461	-0.879	-0.707	-0.569	-0.458	-0.886	-0.337	-0.905	-0.275	-0.151	-0.157	-0.084	-0.716	-1.21	-1.02
TCTATTAGTTGCAGGGCAACCGACGAGTCCGTTT	2.17	1.01	0.15	1.26	0.494	0.353	0.498	0.391	0.736	0.851	0.506	0.104	0.0745	1.28	0.296	0.323	0.293	1.45
TCTTGTAGATCACGCAGGTTAAGAAAGCCTGAGT	2.2	1.64	0.55	0.645	0.083	0.585	0.000906	0.685	0.00384	0.386	0.254	0.174	0.0532	0.693	0.723	0.601	-0.33	-0.258
TCATATAGATAAATGCTAGGTGAAAGTCCGATCT	2.73	0.677	0.125	0.81	0.438	0.417	0.256	0.494	1.19	0.184	0.00895	0.12	0.317	1.66	0.786	0.626	0.378	0.203
GGAACGAGGGCATTCGAGTTGAAAGCATGGCGAT	2.58	2.01	-0.14	-0.111	0.301	3.96	1.15	1.18	-0.521	1.71	0.677	1.02	1.19	3.05	1.12	3.9	-0.523	3.1
CCTGCTAGGCCAATGGTCAGCTAAAGCAGCTCGC	0.832	0.413	-1.62	-1.52	-0.65	-0.919	-0.736	-0.768	-0.677	0.755	0.323	-0.216	0.173	-0.154	-0.899	-0.489	-0.709	-0.962
